# Screening data deposited in PubChem BioAssay by The Scripps Research Institute Molecular Screening Center.
# TEAD-YAP inh: TEAD-YAP interaction inhibition; HEK-TIYL cells, TEAD-Gal4/YAP UAS-luciferase luminescence; inhibition, % at 9.12 µM; 1.4% of 640,000 active; in the data active = inhibition above about 32%
# MITF primary: human MITF inhibition, primary screen. 0.91% of 650,000 active. O75030. AlphaScreen MITF homodimerization, bead proximity signal. inhibition, % at 2.6 µM; in the data active = inhibition above about 50%
# Target sequence (O75030 whole entry, looked up): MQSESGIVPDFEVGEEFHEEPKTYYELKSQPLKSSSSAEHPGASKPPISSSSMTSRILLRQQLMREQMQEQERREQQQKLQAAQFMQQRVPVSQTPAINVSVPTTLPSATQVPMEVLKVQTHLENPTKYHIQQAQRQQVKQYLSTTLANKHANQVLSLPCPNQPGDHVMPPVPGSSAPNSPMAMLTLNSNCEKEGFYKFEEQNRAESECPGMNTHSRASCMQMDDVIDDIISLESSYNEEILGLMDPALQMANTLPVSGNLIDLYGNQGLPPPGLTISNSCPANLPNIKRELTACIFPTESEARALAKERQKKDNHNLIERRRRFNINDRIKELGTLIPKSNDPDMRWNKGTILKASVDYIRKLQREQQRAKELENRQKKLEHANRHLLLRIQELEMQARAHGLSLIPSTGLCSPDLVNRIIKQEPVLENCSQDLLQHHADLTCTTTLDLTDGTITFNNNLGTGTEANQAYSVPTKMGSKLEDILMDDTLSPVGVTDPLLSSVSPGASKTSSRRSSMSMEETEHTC
# FBW7 activator: human FBW7 E3 ligase activation, primary screen. Q969H0. AlphaScreen FBW7–phospho-cyclin E peptide binding, activator screen. normalized activity (activation), % at 26.1 µM. 0.13% of 650,000 active; in the data active = normalized activity above about 1.9%;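 also: purified mutant Fbw7 with reduced substrate affinity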
# GPR151 ag: activators of human GPR151 | Q8TDV0 | PathHunter beta-arrestin GPR151 cells, luminescence | activation, % at 11.2 µM | 1% of 650,000 active; in the data active = activation above about 4.9%
# Numbers stand for hits; i = inactive. Sampled rows, rich in hits. Any-hit rate of the full collection: about 3.5%.
SMILES,TEAD-YAP inh,MITF primary,FBW7 activator,GPR151 ag
O=C(/C=C/c1ccco1)N1CCN(c2ccc(-c3ccccn3)nn2)CC1,i,i,i,i
CCOc1ccccc1NC(=S)NC(=O)c1ccccc1[N+](=O)[O-],i,i,i,i
COc1ccccc1NC(=O)CSc1nncn1C,i,i,i,i
CCNC(=O)N1CCC(Cn2c(COc3ccccc3)nc3ccccc32)CC1,i,i,i,i
O=C(/C=C/c1cccc([N+](=O)[O-])c1)Nc1ccc(S(=O)(=O)N2CCOCC2)cc1,i,i,i,i
COC(=O)C(C)N1C(=O)S/C(=C/c2cc(C)n(-c3ccccn3)c2C)C1=O (centres undefined),43,i,i,i
c1cnc(Nc2nc3ncnc(Nc4ccc(N5CCOCC5)cc4)c3[nH]2)nc1,53,i,i,i
CC(C)[C@@H](CO)NC(=O)c1cnc2scc(-c3ccccc3Cl)n2c1=O,i,i,i,i
CCCCC(=O)NC(c1ccc(C)cc1)c1ccc2cccnc2c1O (centres undefined),85,i,i,i
Cc1ccccc1CSc1nc(-c2cccs2)ccc1C#N,53.1,i,i,i
CCC1(O)CC2CN(CCc3c([nH]c4ccccc34)[C@@](C(=O)OC)(c3cc4c(cc3OC)N(C)C3[C@]45CCN4CC=C[C@@](CC)([C@@H](OC(C)=O)[C@]3(O)C(=O)OC)[C@H]45)C2)C1 (some centres undefined),70,i,i,i
CN1CCN(Cc2cc(CSc3ccccc3)c3cccnc3c2O)CC1,81,65,i,i
Cc1cccc(Nc2cc(N3CCCCC3)c3noc4c3c2C(=O)c2ccccc2-4)c1,i,52,i,i
CC(C)c1ccc(OCC(=O)Nc2ccccc2C(C)C)cc1,i,i,i,i
COc1cc(/C=C2\SC(N)=NC2=O)ccc1OC(=O)c1ccc(Cl)cc1,i,i,i,i
Cc1cc(NC(=O)CNCc2ccc(F)cc2)no1,i,i,i,i
COc1ccccc1CNS(=O)(=O)c1cc(C(=O)Nc2ccc(Br)cc2)ccc1F,32.8,i,i,i
NC(=O)c1ccc2nc(-c3ccccc3)sc2c1,73,i,i,i
O=C(CSc1nnc2c(n1)[nH]c1ccccc12)Nc1ccc(Br)cc1,i,i,i,i
COc1cc(NC(=O)c2ccc3nc(Nc4ccccn4)sc3c2)cc(OC)c1OC,32.1,i,i,i
COc1cc(C(=O)/C=C/Nc2ccc(O)cc2C)cc(OC)c1OC,i,i,i,i
COc1ccc(C(=O)Nn2c(C3CC3)nc3ccccc3c2=O)c(OC)c1,i,i,i,i
COC(=O)c1ccc(CN2CCC(N(Cc3ccco3)S(C)(=O)=O)CC2)cc1,i,i,i,i
Cc1ccc(C(=O)NCc2cccnc2)c(NCc2cccnc2)n1,i,i,i,i
O=C1CC(c2ccc(Cl)cc2)NC(=O)N1 (centres undefined),i,i,i,i
SMILES,TEAD-YAP inh,MITF primary,FBW7 activator,GPR151 ag
Cc1ccc2cc3c(nc2c1)OCC(=O)N(Cc1ccccc1)C3,48,i,i,i
CCN(CC)CCCC1(O)c2ccccc2-c2ccccc21,i,i,i,i
Cc1ccc2c(CNCc3ccccc3)c(C(=O)O)n(C)c2c1,i,i,i,i
C/C=C/c1ccc(OCCCN2CC(C)OC(C)C2)c(OC)c1 (centres undefined),i,i,i,i
Cc1cc(C)nc(/N=C(\N)Nc2ccc(Oc3ccccc3)cc2)n1,32,i,i,i
CC1C(=O)NN=C1C(=O)N/N=C\c1cccc(O)c1 (centres undefined),i,i,i,i
Cc1cc(C=C2C(=O)NC(=S)NC2=O)c(C)n1-c1cccc(C(=O)O)c1,i,78,i,i
CC(C)NC(=O)c1cc(-c2ccc(O)cc2)on1,42.9,i,i,i
O=C(COC(=O)c1ccc(N2C(=O)C3C4C=CC(C4)C3C2=O)cc1)c1ccccc1 (centres undefined),i,i,i,i
N#Cc1ccc(/C=N/NC(=O)c2cc(O)cc(O)c2)cc1,33,i,i,i
Cc1cc(S(=O)(=O)N2CCOCC2)c(C)cc1Br,i,i,i,i
COc1ccc(Nc2nc3[nH]c(=O)cc(O)c3s2)cc1,i,i,i,i
COc1cc2c(cc1OC)CN(C(=O)c1coc(NC(=O)c3ccccc3)n1)CC2,i,i,i,i
CC1=CC(C)(C)N(S(=O)(=O)c2ccc(C)cc2)c2c(C)cc(C)cc21,36,i,i,i
Cc1cc(NC(=O)CSc2n[nH]c(N)n2)n(-c2ccccc2)n1,i,i,i,i
COc1ccc(C(C)=O)cc1CSc1nc(NCCc2ccccc2)c2ccccc2n1,i,i,i,i
CC1=CC(C)(C)N(S(=O)(=O)c2ccc(Br)cc2)c2ccc(C)cc21,58,i,i,i
Cc1cccc(-n2ncc3c(Nc4cccc5ccccc45)ncnc32)c1,32,i,i,i
COc1cc2nc(Oc3ccccc3)nc(Nc3ccc(N4CCOCC4)cc3)c2cc1OC,42,i,i,i
CCOc1ccc(S(=O)(=O)n2cnc3ccccc32)cc1C,i,i,i,i
C=CCNc1nsc(C(=O)c2ccc(OC)c(OC)c2)c1N,i,i,i,i
O=C(Nc1ccc2nc3n(c(=O)c2c1)CCCCC3)c1c(F)ccc([N+](=O)[O-])c1F,36.2,i,i,i
CC1CCC(=NNC(=O)c2ccc(Cl)cc2)CC1 (centres undefined),i,i,i,i
O=C(CCC(=O)Nc1cc(C(F)(F)F)ccc1Cl)N/N=C\c1ccc(O)cc1O,43.7,i,i,i
O=c1oc2ccc(Br)cc2cc1-c1csc(Nc2cccc(C(F)(F)F)c2)n1,i,i,i,i
SMILES,TEAD-YAP inh,MITF primary,FBW7 activator,GPR151 ag
Cc1sc2nc(CN3CC(C)OC(C)C3)[nH]c(=O)c2c1C (centres undefined),i,i,i,i
O=C(N/N=C/c1ccccc1)c1n[nH]c2c1CCCC2,69,i,i,i
O=C(NCc1nnc(SCc2ccccc2)o1)c1ccc(F)cc1,58.3,i,i,i
C=CCCC(=O)N1CCOc2ccc(C(C)(O)CN(C)C)cc2C1 (centres undefined),i,i,i,i
COc1cc2nc(-c3cccc(N)c3)nc(Nc3ccc(Oc4ccccc4)cc3)c2cc1OC,36,i,i,i
Oc1ccc(C=Nc2cccc3cnccc23)c(O)c1O,i,61,i,i
Cc1ccc(Oc2ccc(N3C(=O)c4cccc([N+](=O)[O-])c4C3=O)cc2)cc1C,33,i,i,i
NNC(=O)/C(=C/c1cccs1)NC(=O)c1ccccc1Cl,42.4,i,i,i
Cc1ccc2c(c1)Oc1ccc(NC(=O)CCCl)cc1C(=O)N2,32.8,i,i,i
NC(=O)C1CCN(C(=O)CN(C2CCCCC2)S(=O)(=O)c2ccc(Cl)cc2)CC1,i,i,i,i
CCOC(=O)c1cc2cccc(NS(=O)(=O)c3cccs3)c2[nH]1,i,i,i,i
COc1ccc(/C=C2\Oc3cc(OC(=O)c4ccncc4)ccc3C2=O)cc1,67.8,i,i,i
COc1ccc2cc3c(N)nn(C(=O)c4ccccc4C)c3nc2c1,45,i,i,i
C=CCNC(=O)/C(C#N)=C/c1c(Oc2ccccc2C)nc2ccccn2c1=O,32,i,i,i
